Screening data deposited in PubChem BioAssay by The Scripps Research Institute Molecular Screening Center.
GPR151 ag: activates the human receptor GPR151. Q8TDV0. PathHunter beta-arrestin GPR151 cells, luminescence. activation, % at 11.2 µM. 650,000 tested, 1% active. AID 1508602; in the data active = activation above about 4.9%;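 note: 0% = median of compound wells and 100% = cells with positive control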
MITF primary: human MITF inhibition, primary screen; AlphaScreen MITF homodimerization, bead proximity signal; inhibition, % at 2.6 µM; 650,000 tested, 0.91% active; AID 1259374; O75030; in the data active = inhibition above about 50%;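 note: 0% = vehicle wells with protein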
Target sequence (O75030 whole entry, looked up): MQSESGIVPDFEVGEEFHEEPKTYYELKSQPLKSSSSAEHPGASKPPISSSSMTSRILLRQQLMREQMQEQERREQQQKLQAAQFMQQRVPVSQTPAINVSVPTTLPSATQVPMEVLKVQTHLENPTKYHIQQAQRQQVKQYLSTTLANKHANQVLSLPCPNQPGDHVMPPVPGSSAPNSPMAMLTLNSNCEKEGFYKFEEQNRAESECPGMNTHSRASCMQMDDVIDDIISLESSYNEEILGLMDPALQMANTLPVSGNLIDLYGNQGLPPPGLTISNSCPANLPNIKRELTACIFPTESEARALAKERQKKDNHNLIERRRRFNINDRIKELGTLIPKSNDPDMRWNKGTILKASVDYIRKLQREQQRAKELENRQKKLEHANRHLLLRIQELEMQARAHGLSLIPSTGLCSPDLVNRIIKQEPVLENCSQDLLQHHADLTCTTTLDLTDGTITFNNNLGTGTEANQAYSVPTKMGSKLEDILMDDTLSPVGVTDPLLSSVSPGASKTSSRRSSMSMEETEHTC
FBW7 act: activators of human E3 ligase FBW7; Q969H0; AlphaScreen FBW7–phospho-cyclin E peptide binding, activator screen; normalized activity (activation), % at 26.1 µM; 650,000 tested, 0.13% active; AID 1259310; in the data active = normalized activity above about 1.9%;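 note: purified mutant Fbw7 with reduced substrate affinity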
TEAD-YAP block: TEAD-YAP interaction inhibition. inhibition, % at 9.12 µM. 640,000 tested, 1.4% active. HEK-TIYL cells, TEAD-Gal4/YAP UAS-luciferase luminescence; in the data active = inhibition above about 32%;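 note: 0% = median of test compound wells and 100% = reference inhibitor wells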
GPR151 conf act: human GPR151 activation, confirmation screen | GPR151 PathHunter beta-arrestin cells, luminescence, 90 min; % of EA-reagent control over plate median | activation, % at 11.2 µM | shares compounds with GPR151 ag | 6,700 tested, under 10 active | AID 1508609;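 active = mean percent activation across replicates above the confirmation screen cutoff of 4.91%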
GPR119 counter: activates human GPR119 in a GPR151 counter-screen; GPR119 PathHunter beta-arrestin cells, luminescence, 90 min; 0 = compound-well median, 100 = enzyme-acceptor control; activation, % at 11.2 µM; 6,700 tested, 0.3% active; shares compounds with GPR151 ag;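 active = mean percent activation in the counterscreen above 29.09%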;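 note: counterscreen on off-target GPR119 to flag nonselective hits from the GPR151 activator screen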
* marks the source's active call; other numbers are inactive results; · = no result given; ! = a repeat was not active. In the library only some 3.4% were active in any assay of this set; here they are far more common.

SMILES	GPR151 ag	MITF primary	FBW7 act	TEAD-YAP block	GPR151 conf act	GPR119 counter
COC(=O)c1cc2c(N3CCC(Cc4ccccc4)CC3)ncnc2s1	5.5*	5.5	-0.2	-1.9	1.8	6.1
Cc1cccc(NC(=O)Oc2ccc(C(C)(C)c3ccc(OC(=O)Nc4cccc(C)c4)cc3)cc2)c1	-0.2	0.6	-0.2	-2.0	·	·
COc1ccc(-c2nnc(SCc3nc4ccccc4[nH]3)n2-c2ccccc2)cc1OC	5.0*	-13.8	0.2	-13.3	-0.6	-1.9
COc1ccc(C(=O)N2CCN(C)CC2)cc1[N+](=O)[O-]	0.9	7.4	0.3	-2.8	·	·
CCN(CC)S(=O)(=O)c1cccc(C(=O)Nc2nnc(-c3cccs3)s2)c1	-1.0	8.1	0.6	6.2	·	·
CC(=O)Oc1ccccc1/C=N/NC(=O)CNc1ccc2ccccc2c1	0.5	3.5	-0.2	6.3	·	·
CNC(=O)/C=C/c1cccc(C(F)(F)F)c1	6.1*	-9.1	0.0	6.7	0.0	3.1
Cc1nc2nc(NCc3ccccc3F)[nH]n2c(=O)c1C	5.0*	-6.7	-0.3	2.5	0.3	-0.4
N#CC1=C(N)Oc2n[nH]c(-c3ccccc3)c2C1c1ccc(Cl)cc1Cl (centres undefined)	0.4	1.8	-0.5	-0.3	·	·
O=C(/C=C/c1ccco1)Nc1ccc(S(=O)(=O)N2CCCCC2)cc1	13.3*	-12.7	0.0	4.6	-1.1	-7.9
CC(C)(C)NC(=O)Cn1nc2c3ccccc3ncn2c1=O	-0.5	11.2	0.1	-4.4	·	·
CCC(CC)C(=O)Nc1nnc(SCC(=O)Nc2nnc(C)s2)s1	4.9*	4.0	0.2	1.2	-0.5	5.8
CCc1ccccc1N(CC(=O)Nc1ccccc1Cl)S(C)(=O)=O	14.1*	-5.2	0.0	3.8	-1.0	0.6
CCn1c(Cc2ccccc2)nnc1SCC(=O)Nc1cc(C)on1	-1.2	4.0	0.1	4.2	·	·
Oc1ccc(Cl)cc1/C=N/Nc1nnc2c(n1)[nH]c1ccccc12	1.4	3.4	0.0	-9.5	·	·
CC(C)N(C(=O)Cn1cc(SCC(=O)NCC2CCCO2)c2ccccc21)C(C)C (centres undefined)	11.8*	-1.4	-0.1	2.0	-0.3	-2.0
CCc1cc(-c2n[nH]c(C)c2-c2nc(C)cs2)c(O)cc1OC	8.0*	4.5	0.0	10.4	0.5	7.4
Cc1ccc(-c2nc3cc(NC(=O)c4cc(Br)ccc4Cl)ccc3o2)cc1Br	6.1*	0.4	-0.4	7.5	0.0	9.0
CCN1CCN(c2nc(N3CC(C)CC(C)C3)nc(N)c2[N+](=O)[O-])CC1 (centres undefined)	-0.3	-6.3	0.0	0.3	·	·
CCC(C)Sc1nc(C2CC2)nc2c1c(=O)n(C)c(=O)n2C (centres undefined)	-0.3	0.9	0.2	5.9	·	·
Cc1cnc(Nc2ccccc2)nc1NCCOc1ccccc1	6.0*	-5.6	-0.1	7.2	0.6	0.6
S=C(NCCCn1ccnc1)Nc1ccc(Br)cc1	5.1*	7.6	-0.1	-4.7	-0.7	-8.0
CCCOC(=O)C1=C(C)NC2=C(C(=O)CC(c3ccc(OC)c(OC)c3)C2)C1c1cccc(Cl)c1Cl (centres undefined)	1.1	0.8	0.2	9.8	·	·
CCOc1ccc(/C=C2\SC(N)=NC2=O)cc1Br	1.0	0.1	-0.1	-2.6	·	·
CC(=O)c1c(C)[nH]c(C(=O)OCC(=O)Nc2ccc(Br)cc2F)c1C	5.0*	-7.6	-0.2	6.9	-0.2	2.6
SMILES	GPR151 ag	MITF primary	FBW7 act	TEAD-YAP block	GPR151 conf act	GPR119 counter
O=C(NCc1ccc(Cl)nc1)c1cnc2scc(-c3ccc(Cl)s3)n2c1=O	1.8	9.9	0.5	3.0	·	·
O=C(Nc1cccc(-c2nc3ncccc3o2)c1)c1ccc(-c2ccc(Cl)cc2)o1	0.3	5.9	0.0	-6.0	·	·
CCOc1ccc(-n2c(N)c(C(=O)Nc3ccccc3C)sc2=S)cc1	-0.3	12.7	0.1	7.2	·	·
Cc1ccc(-c2nc3cc(NC(=S)NC(=O)c4ccco4)ccc3o2)cc1	0.3	14.0	0.8	-46.4	·	·
COc1cc([N+](=O)[O-])ccc1NC(=O)N1CCN(S(C)(=O)=O)CC1	-1.4	6.8	0.0	8.3	·	·
CCOc1ccc(-c2nnn(CC(=O)Nc3ccccc3C(=O)OC)n2)cc1OCC	-1.1	-13.4	0.3	-7.5	·	·
Cc1cc(/C=C(/C#N)c2cccc(Cl)c2)c(C)n1C	5.6*	0.7	0.0	-10.8	-0.3	0.3
CC(c1ccccc1)N1C(=O)CC(Nc2ccc(N3CCOCC3)cc2)C1=O (centres undefined)	7.2*	8.0	-0.7	0.9	0.2	12.6
O=C1c2cccc3cccc(c23)C(=O)N1CCN1CCN(S(=O)(=O)c2cccs2)CC1	0.1	-2.4	0.1	-9.3	·	·
COCCN(Cc1cccc(Cl)c1)C(=O)c1nc2ccc(-c3cn[nH]c3)cc2s1	6.2*	1.6	-0.2	-31.2	-0.3	-6.7
c1nc(NCc2ccc(CN3CCOCC3)cc2)c2c3c(sc2n1)CCC3	6.3*	-0.7	0.1	32.5*	0.8	-6.0
COc1ccc(S(=O)(=O)N2N=C(C)Oc3ccccc3C2=O)cc1	5.2*	3.3	0.0	44.1*	0.1	6.3
CC(=O)Nc1ccc2oc(-c3ccncc3)nc2c1	5.1*	0.7	0.0	-22.5	0.1	-0.6
CCN(CC)S(=O)(=O)c1cccc(C(=O)Oc2cccc(NC(=O)c3cccc(OC)c3)c2)c1	-4.1	-1.7	0.0	26.1	·	·
CN1CCN(CCCOc2cc(Cl)ccc2Cl)CC1	-1.6	6.7	0.1	-11.0	·	·
O=C(NC1CCOC1)c1cc(COc2ccc3ncccc3c2)on1 (centres undefined)	5.2*	-3.2	0.0	19.0	-0.2	-13.3
COC(=O)C1=C(C(=O)OC)[C@@H]2N(Cc3ccccc3)c3ccccc3[C@@]23C[C@@H](C(=O)OC)N(C(=O)Nc2cccc(C#N)c2)C3=N1	-1.1	11.7	-0.1	·	·	·
O=C(N/C(=C/c1ccc(F)cc1)C(=O)N1CCCCC1)c1ccco1	6.6*	-8.0	-0.2	-1.9	0.4	2.2
COCCNC(=O)c1nn(C)c2c1CSc1ccccc1-2	6.7*	1.7	-0.1	-30.5	-0.9	-9.4
COc1ccc(-c2cc(C(=O)OCC(=O)c3ccc([N+](=O)[O-])cc3)c3ccccc3n2)cc1	0.2	10.3	0.1	1.4	·	·
COC(=O)c1cc(OC)c(OC)cc1NC(=S)N1CCCC1	2.4	2.6	-0.1	6.9	·	·
CCOc1ccc(S(=O)(=O)Nc2cc3c4c(oc3c3ccccc23)CCC(C(C)(C)CC)C4)cc1 (centres undefined)	0.9	7.1	0.1	-8.0	·	·
CCOC(=O)c1cnc2cc(C(F)(F)F)ccc2c1Nc1cc(OC)ccc1OC	4.9*	-0.1	0.0	5.9	-0.7	9.3
COc1ccccc1C1(NC(=O)C2CC(O)CN2Cc2ccccc2)CCCC1 (centres undefined)	-0.2	5.6	1.4	18.1	·	·
CC(=O)N(C(C)=O)c1cc(C(=O)O)ccc1Sc1ccc(Br)cc1	0.8	2.2	0.2	-2.0	·	·
COc1ccc(-c2c(C(F)(F)F)oc3cc(OC(=O)c4cc(OC)c(OC)c(OC)c4)ccc3c2=O)cc1OC	-0.5	3.7	-0.1	3.0	·	·
